# Measurements: PubChem BioAssay
# The source made the active and inactive calls. Unless noted, no rule for the calls is given here.
# Tests used:
# [1] = A549 cell viability effects, profiling panel, calcein-AM fluorescence, 48 h, basal (AID 1162); details: higher = more signal; also: test concentration not given here
# [2] = adipocyte viability effects, profiling panel, cell-based, 3T3-L1 adipocytes, calcein-AM fluorescence, 48 h, basal (AID 1163); details: 3T3-L1 adipocytes viability, higher = more signal; also: test concentration not given here
# [3] = HepG2 cell viability effects, profiling panel, calcein-AM fluorescence, 48 h, basal (AID 1164); details: higher = more signal; also: test concentration not given here
# [4] = MM1S cell viability effects, profiling panel, calcein-AM fluorescence, 48 h, basal (AID 1165); details: higher = more signal;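 also: viability of MM1S multiple myeloma cells under basal unstimulated conditions; test concentration not given here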
# [5] = basal RPMI8226 viability, no added stimulus, profiling panel, cell-based, calcein-AM fluorescence, 48 h, PK04 Diversity Set (AID 1166); details: RPMI8226 myeloma viability, higher = more signal;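 also: cells grown under basal conditions without added stimulus; test concentration not given here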
# [6] = basal HepG2 mitochondrial membrane potential changes, profiling panel, cell-based, JC-1 fluorescence, 24 h, 100 nL compound (AID 1167); details: higher = more signal; also: test concentration not given here
# [7] = basal 3T3-L1 adipocyte mitochondrial potential changes, profiling panel, cell-based, JC-1 fluorescence, 3T3-L1 adipocytes, 24 h, 100 nL compound (AID 1168); details: JC-1 mitochondrial fluorescence, higher = more signal, called active from +8 up or from −8 down; also: test concentration not given here
# [8] = basal RPMI8226 mitochondrial membrane potential changes, profiling panel, cell-based, JC-1 fluorescence, 24 h, 100 nL compound (AID 1169); details: RPMI8226 myeloma, JC-1 mitochondrial potential fluorescence, higher = more signal; also: test concentration not given here
# [9] = basal MM1S mitochondrial membrane potential changes, profiling panel, cell-based, JC-1 fluorescence, 24 h, 100 nL compound (AID 1170); details: higher = more signal; also: test concentration not given here
# [10] = A549 lung cancer cell viability effects, profiling panel, resazurin fluorescence, 24 h, PK04 Diversity Set (AID 1171); details: higher = more signal, called active from +8 up or from −8 down; also: test concentration not given here
# [11] = HepG2 liver cancer cell viability effects, profiling panel, resazurin fluorescence, 24 h, PK04 Diversity Set (AID 1172); details: higher = more signal; also: test concentration not given here
# [12] = basal S. cerevisiae growth modulation, no modifier, primary screen, OD600, strain BY4716, 24 h, basal condition (AID 1173); details: OD600, 24 h, higher = more signal, called active from +8 up or from −8 down
# [13] = MM1S myeloma cell viability, profiling panel, resazurin fluorescence, basal, 24 h, PK04 Diversity Set (AID 1174); details: higher = more signal, called active from +8 up or from −8 down;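 also: MM1S multiple myeloma cell line; test concentration not given here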
# [14] = molecular target: Dihydroorotate dehydrogenase (quinone), mitochondrial (Plasmodium falciparum (isolate 3D7)) (UniProt Q08210); experiment: PfDHODH enzyme inhibitors, primary screen, biochemical, C-terminal His tag, absorbance 600 nm (AID 1175); details: DCIP absorbance 600 nm, higher = more signal, called active from +8 up or from −8 down;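 also: recombinant parasite enzyme with a five histidine tag at its C terminus; test concentration not given here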
# [15] = P. aeruginosa biofilm formation inhibitors, primary screen, strain PAO1, LB-PBS medium, absorbance 600 nm (AID 1176); also: test concentration not given here; details: P. aeruginosa PAO1 growth/biofilm, A600, 12 h; higher = more signal
# [16] = S. cerevisiae RM11-1a growth modifiers, primary screen, strain RM11-1a, OD600, basal, 24 h (AID 1177); details: OD600, 24 h, higher = more signal, called active from +8 up or from −8 down;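 also: cultures grown under basal conditions with no added stressor; test concentration not given here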
# [17] = E. coli acrAB mutant growth effects, primary screen, E. coli filamentation inducers, strain DRC39, OD650, 24 h (AID 1178); details: higher = more signal, called active from +8 up or from −8 down;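 also: growth measured as culture turbidity by optical density at 650 nm; test concentration not given here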
# [18] = E. coli acrAB mutant growth effects, primary screen, E. coli filamentation inducers, strain DRC39, OD650, 48 h (AID 1179);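 also: screen aims at cell division blockers that make cells filament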; details: E. coli DRC39 delta-acrAB growth, higher = more signal, called active from +8 up or from −8 down
# [19] = RPMI8226 myeloma cell viability, profiling panel, resazurin fluorescence, basal, 24 h, PK04 Diversity Set (AID 1180); details: higher = more signal;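 also: RPMI8826 multiple myeloma cell line at 5000 cells per well; test concentration not given here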
# [20] = molecular target: E3 ubiquitin-protein ligase XIAP (Homo sapiens) (UniProt P98170); experiment: XIAP binders, primary screen, biophysical, small-molecule microarray, fluorescence 635 nm (AID 1181); details: small-molecule microarray binding, higher = more signal;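 also: score merges 667 nm emission and signal to noise over triplicate slides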
# Chain of E3 ubiquitin-protein ligase XIAP (Homo sapiens) (P98170 whole entry, looked up): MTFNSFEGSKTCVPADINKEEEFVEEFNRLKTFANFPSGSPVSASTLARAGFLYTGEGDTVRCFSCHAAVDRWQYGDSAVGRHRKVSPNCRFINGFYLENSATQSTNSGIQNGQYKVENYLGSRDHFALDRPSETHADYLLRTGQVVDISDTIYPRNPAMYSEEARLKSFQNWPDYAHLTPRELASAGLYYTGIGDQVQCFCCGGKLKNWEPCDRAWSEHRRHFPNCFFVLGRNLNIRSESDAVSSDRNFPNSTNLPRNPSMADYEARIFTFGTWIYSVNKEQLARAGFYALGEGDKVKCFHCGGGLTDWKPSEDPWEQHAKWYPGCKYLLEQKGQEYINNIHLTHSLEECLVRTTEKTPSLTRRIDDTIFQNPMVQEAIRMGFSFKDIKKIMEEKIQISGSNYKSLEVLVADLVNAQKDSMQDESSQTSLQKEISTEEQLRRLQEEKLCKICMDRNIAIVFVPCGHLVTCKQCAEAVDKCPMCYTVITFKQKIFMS
# Chain of Dihydroorotate dehydrogenase (quinone), mitochondrial (Plasmodium falciparum (isolate 3D7)) (Q08210 whole entry, looked up): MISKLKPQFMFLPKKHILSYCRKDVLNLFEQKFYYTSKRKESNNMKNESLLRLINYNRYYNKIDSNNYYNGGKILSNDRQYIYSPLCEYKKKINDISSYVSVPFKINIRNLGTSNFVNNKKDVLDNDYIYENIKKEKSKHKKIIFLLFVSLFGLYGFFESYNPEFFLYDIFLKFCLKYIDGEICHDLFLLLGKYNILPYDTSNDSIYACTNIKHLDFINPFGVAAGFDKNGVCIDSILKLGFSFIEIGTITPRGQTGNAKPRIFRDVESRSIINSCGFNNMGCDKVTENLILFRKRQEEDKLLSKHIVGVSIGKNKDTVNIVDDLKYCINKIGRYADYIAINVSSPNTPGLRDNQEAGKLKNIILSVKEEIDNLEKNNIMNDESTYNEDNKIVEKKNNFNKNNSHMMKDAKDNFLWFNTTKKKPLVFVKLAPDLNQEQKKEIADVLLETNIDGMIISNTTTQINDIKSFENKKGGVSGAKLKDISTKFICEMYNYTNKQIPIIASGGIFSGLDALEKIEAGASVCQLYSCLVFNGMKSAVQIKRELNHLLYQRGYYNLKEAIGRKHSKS
Structure (SMILES),z-score [1],z-score [2],z-score [3],z-score [4],z-score [5],z-score [6],z-score [7],z-score [8],z-score [9],z-score [10],z-score [11],z-score [12],z-score [13],composite z-score [14],z-score [15],z-score [16],z-score [17],z-score [18],z-score [19],composite z-score [20]
CCCc1cccc(=O)o1,-0.996,0.369,-0.133,0.25,-0.316,-0.147,0.72 (inactive),-0.417,-0.773,0.366 (inactive),0.866,0.68 (inactive),0.821 (inactive),-0.661 (inactive),0.353 (inactive),-0.243 (inactive),-0.161 (inactive),0.846 (inactive),0.819,-0.0721
CC1CC/C=C\[C@H]2OC34C=CCN(CCN5CCOCC5)C(=O)[C@H]3N(CCO)C(=O)[C@@H]4C2C(=O)O1 (stereo not given in full),-0.507,1.44,-0.186,0.237,0.143,-0.382,-0.533 (inactive),0.673,0.671,-0.451 (inactive),0.106,-0.158 (inactive),0.322 (inactive),-0.4 (inactive),0.826 (inactive),-0.585 (inactive),-0.0987 (inactive),-0.557 (inactive),0.119,-0.128
COC(=O)[C@@]1(Cc2ccc(OC)cc2)[C@H]2c3cc(C(=O)N(C)C)n(CCc4c[nH]c5ccc(O)cc45)c3C[C@H]2CN1C(=O)c1ccccc1,-1.66,-0.737,0.197,-1.98,-1.32,0.941,-0.966 (inactive),-0.564,-1.37,-1.33 (inactive),-0.855,1.29 (inactive),-1.64 (inactive),-0.568 (inactive),0.15 (inactive),0.599 (inactive),-0.135 (inactive),0.301 (inactive),-2.36,0.201
C=C(COC)/C(=C/C[C@@H](OC(=O)c1ccncc1)c1cccc(OCCO)c1)c1cnc2ccccc2c1,0.0954,0.542,-1.03,-2.17,-0.307,0.862,-1.76 (inactive),0.187,0.276,-0.634 (inactive),-0.464,-17.3 (active),-0.835 (inactive),-6.7 (inactive),1.17 (inactive),-5.29 (inactive),-0.451 (inactive),-0.318 (inactive),-0.526,0.594
